Measured values reported in the supplement of paper PMC12350171.
Structures can show the parent of a compound that is named as a salt. A number with no mark means an inactive call.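 The calls were made as follows: active = normalised median growth AUC below 0.1 of DMSO control; inactive = AUC 0.1 or higher.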

Tests used:
Test in all cases: growth AUC normalised to DMSO control (median) (fraction of control); higher = less growth inhibition, active = hit call of the paper
Details in all cases: 20 µM
P. vulgatus RND KO = system: P. vulgatus RND KO
Outline: (§1)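 Area under the growth curve, calculated by the trapezoidal rule up to entry into stationary phase, was normalised to vehicle wells on the same plate. Strains had been passaged twice overnight without oxygen and then grown in mGAM in 96-well plates from OD578 0.01, each with an approved-drug library compound at 20 μM in 1% DMSO. OD578 was read hourly over 24 h in an anaerobic incubator, and the median of three biological replicates is given.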

P. vulgatus WT = system: P. vulgatus WT
Outline: as §1

[1] = system: S. enterica typhimurium WT
Outline: as §1

[2] = system: S. enterica typhimurium tolC KO
Outline: as §1
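Also: active when median AUC fell below 0.1.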

SMILES	growth AUC normalised to DMSO control (P. vulgatus RND KO)	growth AUC normalised to DMSO control (P. vulgatus WT)	growth AUC normalised to DMSO control [1]	growth AUC normalised to DMSO control [2]
CCC[C@@H]1C[C@@H](C(=O)N[C@@H]([C@H]2O[C@H](SC)[C@H](OP(=O)(O)O)[C@@H](O)[C@H]2O)[C@H](C)Cl)N(C)C1 [Clindamycin Phosphate]	0.844	0.895	1	0.961
C[C@H](Cc1cc2c(c(C(N)=O)c1)N(CCCO)CC2)NCCOc1ccccc1OCC(F)(F)F [Silodosin]	1.06	1.05	1.01	0.961
CC(C)Oc1ccc2c(=O)c(-c3ccccc3)coc2c1 [Ipriflavone]	1.04	1.07	0.978	0.859
Cc1ccc2c(Cl)cc(Cl)c(O)c2n1 [Chlorquinaldol]	0.0174 (active)	0.014 (active)	0.982	0.371
CC(C)=CCC1C(=O)N(c2ccccc2)N(c2ccccc2)C1=O [Feprazone]	1.04	1.09	1	0.983
Cc1cc(O)c(C(=O)N[C@@H](C(=O)N[C@@H]2C(=O)N3C(C(=O)O)=C(CSc4nnnn4C)CS[C@H]23)c2ccc(O)cc2)cn1 [Cefpiramide]	0.0197 (active)	0.0147 (active)	0.121	0.0047 (active)
CC(NN)c1ccccc1 (stereo not drawn) [Mebanazine]	0.898	0.871	1	0.99
O=C1[C@H](CC[C@H](O)c2ccc(F)cc2)[C@@H](c2ccc(O)cc2)N1c1ccc(F)cc1 [Ezetimibe]	0.901	0.918	1	0.828
C[C@@H]1CCO[C@H]2Cn3cc(C(=O)NCc4ccc(F)cc4F)c(=O)c(O)c3C(=O)N12 [Dolutegravir]	0.0521 (active)	0.049 (active)	1	0.907
CO[C@@H]1[C@@H](O[C@@H]2O[C@H](C)[C@@H](O[C@H]3C[C@@](C)(O)[C@@H](O)[C@H](C)O3)[C@H](N(C)C)[C@H]2O)[C@@H](CC=O)C[C@@H](C)[C@@H](O[C@H]2CC[C@H](N(C)C)[C@@H](C)O2)/C=C/C=C/C[C@@H](C)OC(=O)C[C@H]1OC(C)=O [Acetyl spiramycin]	0.0119 (active)	0.00707 (active)	0.991	0.65
COc1ccc(C2C(=O)c3ccccc3C2=O)cc1 [Anisindione]	1	1	0.973	0.749
Cc1ccsc1C(=CCCN1CCC[C@@H](C(=O)O)C1)c1sccc1C [Tiagabine hydrochloride]	0.999	0.984	1	1
COc1ccc(CNc2nc(N3CCC[C@H]3CO)ncc2C(=O)NCc2ncccn2)cc1Cl [Avanafil]	1	1.03	1.01	0.962
COc1cc(N)cn[n+]1-c1ccccc1 [Amezinium metilsulfate]	1.01	1	1	1
O=c1oc2cc(O)ccc2s1 [Tioxolone]	1.02	1.02	0.989	0.999
Cc1ccc(Nc2c(F)cccc2Cl)c(CC(=O)O)c1 [Lumiracoxib]	0.985	1.01	1	1

SMILES	growth AUC normalised to DMSO control (P. vulgatus RND KO)	growth AUC normalised to DMSO control (P. vulgatus WT)	growth AUC normalised to DMSO control [1]	growth AUC normalised to DMSO control [2]
CC1=NN(c2ccccc2)C(=O)C1 [Edaravone]	0.998	1.01	1	0.982
CC(C)CN(C[C@@H](O)[C@H](Cc1ccccc1)NC(=O)O[C@H]1CCOC1)S(=O)(=O)c1ccc(N)cc1 [Amprenavir]	1.01	1.06	0.995	0.995
Cc1[nH]cnc1CN1CCc2c(c3ccccc3n2C)C1=O [Alosetron hydrochloride]	0.996	0.999	1	0.995
COC(=O)N/N=C/c1c[n+]([O-])c2ccccc2[n+]1[O-] [Carbadox]	0.0197 (active)	0.0112 (active)	0.558	0.591
CN(CCCN1c2ccccc2CCc2ccccc21)CC(=O)c1ccc(Cl)cc1 [Lofepramine]	0.944	0.964	0.985	0.957
Cc1ccccc1C(=O)Nc1ccc(C(=O)N2CCCC(O)c3cc(Cl)ccc32)c(C)c1 (stereo not drawn) [Tolvaptan]	0.919	0.928	0.993	0.94
COc1ccnc(C[S+]([O-])c2nc3cc(OC(F)F)ccc3[nH]2)c1OC (stereo not drawn) [Pantoprazole sodium]	0.991	0.998	1.01	0.937
O=c1[nH]c(=O)n(C2CCCO2)cc1F (stereo not drawn) [Tegafur]	1	1.01	1	0.999
Nc1cccc2c1C(=O)N(C1CCC(=O)NC1=O)C2=O (stereo not drawn) [Pomalidomide]	1.06	1.09	1.02	0.983
Cc1nc(C)c(Cl)c(O)c1Cl [Clopidol]	1.01	0.991	1.01	0.983
CN(C)c1ccc2nc3ccc(=[N+](C)C)cc-3sc2c1 [Methylene blue]	1	1.02	0.98	0.862
N#C/C(=C1/SCC(c2ccccc2Cl)S1)n1ccnc1 (stereo not drawn) [Lanoconazole]	1.04	1.08	1	0.834
O=C(O)CNC(=O)c1ccccc1 [Hippuric acid]	1.1	1.05	1.01	1.02
CC(C)(C)C(O)/C=C/c1ccc2c(c1)OCO2 (stereo not drawn) [Stiripentol]	1.01	1.02	1	0.93
CC(=O)OCC(=O)[C@@]1(O)CC[C@H]2[C@@H]3CCC4=CC(=O)C=C[C@]4(C)[C@@]3(Cl)[C@@H](Cl)C[C@@]21C [Dichlorisone acetate]	0.976	0.97	0.989	0.956
Oc1c(Cl)cc(Cl)cc1Sc1cc(Cl)cc(Cl)c1O [Bithionol]	0.0149 (active)	0.0115 (active)	0.991	0.0167 (active)
